Screening results (PubChem)
In the library only some 14% were active in any assay of this set; here they are far more common.
USP17 block: inhibitors of human USP17 deubiquitinase; purified USP17, Ub-rhodamine cleavage fluorescence, 3 h; inhibition, % at 50 µM; 47,000 compounds, 6.5% hits; AID 1645855
USP30 inh: human USP30 deubiquitinase inhibition; Q70CQ3; purified USP30, Ub-rhodamine cleavage fluorescence; inhibition, % at 25 µM; 47,000 compounds, 5.3% hits
USP8 inh: inhibitors of human USP8 deubiquitinase; purified USP8, Ub-rhodamine cleavage fluorescence, 30 min; inhibition, % at 20 µM; AID 1645853; P40818; 47,000 compounds, 4.2% hits
USP28 inh: blocks human USP28 ubiquitin-rhodamine cleavage; purified USP28, Ub-rhodamine cleavage fluorescence, 30 min; Q96RU2; 47,000 compounds, 3% hits; inhibition, % at 25 µM
Target sequence (Q96RU2 whole entry, looked up): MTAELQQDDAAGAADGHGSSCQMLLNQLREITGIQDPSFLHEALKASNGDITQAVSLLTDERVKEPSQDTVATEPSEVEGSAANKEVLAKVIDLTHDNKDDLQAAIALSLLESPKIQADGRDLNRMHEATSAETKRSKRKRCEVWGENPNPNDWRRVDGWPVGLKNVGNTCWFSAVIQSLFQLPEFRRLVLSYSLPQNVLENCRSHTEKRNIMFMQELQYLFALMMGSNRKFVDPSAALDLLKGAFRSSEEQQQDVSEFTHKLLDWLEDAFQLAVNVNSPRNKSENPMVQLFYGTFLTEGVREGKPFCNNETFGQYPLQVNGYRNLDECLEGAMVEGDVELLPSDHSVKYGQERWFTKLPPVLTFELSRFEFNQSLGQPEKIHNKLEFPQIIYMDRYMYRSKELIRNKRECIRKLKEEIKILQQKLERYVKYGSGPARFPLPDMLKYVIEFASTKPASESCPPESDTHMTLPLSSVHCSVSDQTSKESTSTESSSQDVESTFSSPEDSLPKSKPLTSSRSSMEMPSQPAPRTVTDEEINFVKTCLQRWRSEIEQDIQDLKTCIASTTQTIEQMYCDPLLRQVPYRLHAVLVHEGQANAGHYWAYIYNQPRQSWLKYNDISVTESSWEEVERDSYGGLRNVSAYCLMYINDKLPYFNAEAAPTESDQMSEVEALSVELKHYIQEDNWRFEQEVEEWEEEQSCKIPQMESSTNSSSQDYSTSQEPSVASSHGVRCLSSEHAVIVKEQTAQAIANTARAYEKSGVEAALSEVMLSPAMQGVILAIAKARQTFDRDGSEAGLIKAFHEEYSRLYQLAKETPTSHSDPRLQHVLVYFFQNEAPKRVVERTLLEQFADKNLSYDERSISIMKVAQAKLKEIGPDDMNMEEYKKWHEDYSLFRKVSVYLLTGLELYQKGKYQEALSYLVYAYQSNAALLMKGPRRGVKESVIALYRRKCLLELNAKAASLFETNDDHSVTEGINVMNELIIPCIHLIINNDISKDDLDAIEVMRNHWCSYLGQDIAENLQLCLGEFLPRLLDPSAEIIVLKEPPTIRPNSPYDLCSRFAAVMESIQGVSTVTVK
A number is an active result; 0 = inactive; - = not tested or not shown. Rule as the data show it: active = inhibition above about 30%; inactive = the rest.

SMILES | USP17 block | USP30 inh | USP8 inh | USP28 inh
COc1cccc(C(=O)Nc2cnc(-c3ccccc3)nc2)c1 | 0 | 0 | 0 | 0
CCN(CC)CC(=O)N1CCC(c2nc3ccccc3cc2C(N)=O)CC1 | 0 | - | 0 | -
COc1ccc(NC(=O)c2c(C)oc3nc[nH]c(=O)c23)cc1Cl | 0 | 0 | 0 | 0
O=S1(=O)[C@@H]2CCNCC[C@@H]2CN1Cc1cccnc1 | 0 | 0 | 0 | 0
COc1ccc(CNC(=O)Nc2cccc3ccccc23)cc1 | 92 | 38 | 97 | 0
CCOC(=O)N1CCN(C(=O)CNC(=O)c2cc3c(OC)ccc(OC)c3[nH]2)CC1 | 0 | 0 | 0 | 0
COc1ccccc1CC(=O)N1CCC(c2nn(CCN)c3nccnc23)C1 (stereo not given) | 0 | 34.6 | 0 | 0
COc1ccccc1NC(=O)c1nnn(Cc2nc(-c3ccc(C)cc3)oc2C)c1N | 0 | 0 | 0 | 0
Cc1ccc(-n2cc(C(=O)NCc3cccnc3)nn2)cc1C | - | 66 | 0 | 0
CN(C)c1nc(NCc2ccccc2)nc(Oc2ccc(=O)[nH]n2)n1 | 0 | 31 | 0 | 33
O=C(NCc1ccccc1)C1CCN(C2=NS(=O)(=O)c3ccccc32)CC1 | 0 | - | 0 | -
Cc1ccccc1CNC(=O)c1cccc(-c2cnc(N3CCCC3)nc2)c1 | 0 | 32.4 | 0 | 0
Cc1cccc(CN2C(=O)c3ccccc3Sc3ccc(C(=O)N4CCC5(CC4)OCCO5)cc32)c1 | 0 | 0 | 0 | 0
CCc1ccc(NC(=O)C(C)OC(=O)/C=C/c2ccc(S(=O)(=O)Nc3cccc(S(N)(=O)=O)c3)cc2)cc1 (stereo not given) | 33.1 | 0 | 0 | 0
COc1ccccc1C(=O)Nc1ccc(Cc2ccncc2)cc1 | 0 | 0 | 0 | 35.5
COc1ccc(CC(=O)Nc2cc(-c3cn4cccnc4n3)ccc2C)cc1 | 37.5 | 0 | 0 | 0
Cn1c(CCNC(=O)c2ccco2)nc2cc([N+](=O)[O-])ccc21 | 0 | 0 | 0 | 0
COc1ccc(C(=O)OC(C)C(=O)NCC2CCCCC2)cc1S(=O)(=O)N1CCOCC1 (stereo not given) | 0 | 0 | 0 | 0
O=C(C1CC1)N1CCCC(c2nc(N3CCOCC3)ncc2-c2cccnc2)C1 (stereo not given) | 0 | 0 | 0 | 0
CCOc1nc2cccnc2n(CC(=O)Nc2cccc(OC)c2)c1=O | 0 | 0 | 0 | 0
O=C(NCc1ccccc1Cl)c1csc(C(=O)NC2CC2)n1 | 0 | 0 | 0 | 0
CN(C)C(=O)c1ccc(Nc2nc(-c3cccnc3)nc3ccccc23)cc1 | 37 | 0 | 0 | 0
Cc1ccc([N+](=O)[O-])cc1NC(=O)CCN1C(=O)c2ccccc2S1(=O)=O | 31 | 49 | 0 | 0
O=C(CC(NCc1ccco1)C(=O)O)Nc1cccc(Cl)c1Cl (stereo not given) | 0 | 31.9 | 0 | 0
Cn1c(=O)[nH]c(=O)c2c1nc(N1CCc3ccccc3C1)n2CCSc1nnnn1-c1ccccc1 | 0 | 0 | 86 | 0
SMILES | USP17 block | USP30 inh | USP8 inh | USP28 inh
Cc1cccc(NC(=O)c2ccc(N3CCCC3)nn2)n1 | 0 | 0 | 0 | 0
O=C1NCCCC1Cc1ccc(-c2cccc(C(=O)N3CCc4ccccc4C3)c2)cc1 (stereo not given) | 55.0 | 35.2 | 60.6 | 0
COc1ccc(NC(=O)C2CCN(C3=NS(=O)(=O)c4ccccc43)CC2)cc1 | 43 | 41 | 0 | 0
COc1ccc(S(=O)(=O)N2CCCCC2)cc1NC(=O)CNc1cc2c(cc1C(C)=O)OCO2 | 0 | 0 | 0 | 0
Cc1cccc(NC(=O)c2cc(-c3cnc(N4CCOCC4)nc3)cn2C)c1 | 0 | 0 | 0 | 0
O=C(COc1ccccc1)Nc1cnc(-c2ccccc2)nc1 | 44 | 0 | 0 | 0
O=C(NC1CCS(=O)(=O)C1)c1ccc(N2CCC(Cc3ccccc3)CC2)nn1 (stereo not given) | 53.1 | 0 | 0 | 0
COc1ccc(N=c2oc3c(OC)cccc3cc2C(=O)Nc2ccccn2)cc1 | 0 | 0 | 0 | 0
NC(=O)C1(N2CCCCC2)CCN(c2ncc(C(F)(F)F)cc2Cl)CC1 | 0 | 0 | 0 | 0
COc1ccc(Cl)cc1NC(=O)Cn1c(=O)cc(C)c2c(C)nn(-c3ccccc3)c21 | 56 | 0 | 0 | 0
CCCc1cc(=O)n2[nH]c(-c3ccc(C)cc3)cc2n1 | 43.1 | 0 | 0 | 0
Cc1ccc(-c2noc(-c3ccccc3NC(=O)C3CC3)n2)cc1 | 0 | 0 | 0 | 0
Cc1nc(=O)c2ccccc2n1C1=CCN(C(=O)CCn2cccn2)CC1 | 0 | 0 | 0 | 0
CN1CCc2c(C#N)c(NCc3ccccc3)n3cnnc3c2C1 | 0 | 0 | 0 | 0
CCOc1cccc(-c2noc(-c3nn(-c4ccccc4)ccc3=O)n2)c1 | 52 | 93 | 93 | 70
CC(=O)N1CCC(c2cncc(-c3cccc(C(=O)O)c3)n2)CC1 | 0 | 0 | 0 | 0
COc1ccc(CNC(=O)Cn2cnc3c(c(C)c(C)n3-c3ccccc3)c2=O)cc1 | 0 | 35.6 | 0 | 0
CCn1c(=O)c(C(=O)Nc2ccc(Br)c(C)c2)nc2ccccc21 | 0 | 39.7 | 0 | 0
CCCOc1cccc(C(=O)Nc2ccc(-n3cnnn3)cc2)c1 | 51 | 83 | 48 | 47
COc1ccc(CC(=O)N2CCc3cc(-c4noc(C)n4)ccc32)cc1 | 0 | 0 | 0 | 33
COc1ccc(CNc2ncnc3sccc23)cc1OC | 0 | 0 | 0 | 0
CC1=C[C@H]2N(c3ccccc31)[C@H](C(=O)C(C)(C)C)[C@@H](C(=O)c1ccco1)[C@]21C(=O)Nc2ccccc21 | 0 | 0 | 0 | 0
O=C(NC1CCCC1)C(c1ccc(Cl)cc1)N(Cc1ccccc1F)C(=O)c1ccco1 (stereo not given) | 0 | 37 | 0 | 0
CN(C)CCN(C(=O)c1ccc(S(C)(=O)=O)cc1)C1CCN(Cc2ccccc2S(C)(=O)=O)CC1 | 0 | 0 | 0 | 0
O=C(Cn1c(=O)[nH]c2c(-c3ccccc3)c[nH]c2c1=O)NCc1ccccc1Cl | 0 | 0 | 41 | 0
SMILES | USP17 block | USP30 inh | USP8 inh | USP28 inh
O=S(=O)(NCCc1c[nH]c2ncccc12)c1ccccc1 | 0 | 0 | 0 | 0
COc1ccc(C2C(C(=O)NCc3ccccc3)=C(C)Nc3ncnn32)cc1 (stereo not given) | 0 | 0 | 0 | 0
Cc1sc(NC(=O)/C=C/c2ccco2)nc1-c1ccccc1 | 0 | 0 | 0 | 54
CC(=O)N1CCOCC2(CN(Cc3ccoc3)CCO2)C1 (stereo not given) | 0 | 0 | 0 | 0
COc1ccc(NC(=O)Cn2c(C)cc(=O)n3nc(-c4cccc(C)c4)nc23)cc1 | 0 | 31.4 | 63.9 | 0
Cc1ccn2cc(C(=O)NCc3ccc4c(c3)OCO4)nc2c1 | 0 | 0 | 0 | 0
CCC(C)NC(=O)Cn1c(=O)n(-c2ccccc2)c(=O)c2ccc(C(=O)NCc3ccco3)cc21 (stereo not given) | 0 | 73 | 0 | 39
O=C(COc1ccc(Cl)cc1)Nc1ccc(-c2cn3cccnc3n2)cc1 | 35.5 | 0 | 53.0 | 0
COc1ccc(C(=O)Nc2ccc3c(N4CCOCC4)ncnc3c2)cc1 | 0 | 0 | 0 | 0
COc1cc(-c2c(NC(=O)c3ccc([N+](=O)[O-])cc3)n(C)c3ccccc3c2=O)cc(OC)c1OC | 0 | 31 | 0 | 0
